A short description of the experiment: DUX4 transcriptional activity inhibition in cells – 293T cells, Gaussia and Italica luciferase, primary screen (AID 1224904).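 On activity change, negative = inhibition: 0% = median of neutral control wells and -100% = median of positive control wells.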 Particulars: 293T-iDUX4 ZSCAN4-Gaussia luciferase reporter, 24 h, stronger effect = lower value, concentration not given here; for Gaussia minus Italica difference: measured here: selective DUX4 reporter inhibition.
[1] abbreviates: measured here: Italica tet-on control reporter.

The structures appear in SMILES notation. Screen size: about 37,000 compounds; about 290 (0.78%) were called active. Another 10% or so got no clear call; they are omitted.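 How the source made its calls: active means mean inhibition of at least 10% in the main channel, exceeding the control channel by a set limit; inconclusive means inhibition of 10% or more but channel gap under a set limit; inactive means mean inhibition below 10%.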 What follows is part of a selection rich in actives, with near analogues and random picks from the rest.

With `COc1ccc2c3c(n(C)c2c1)[C@@H](CO)N(C(=O)c1ccccn1)CC31CN(C)C1`, the activity change, negative = inhibition was 15.3% (inactive) and the Gaussia minus Italica difference is 8.66%. The activity change, negative = inhibition under setting [1] worked out at 6.61%.

`COc1cccc(C(=O)Nc2ccc3c(c2)C(=O)N(C)[C@H]2CC[C@@H](CC(=O)N[C@H](C)c4ccccc4)O[C@H]2CO3)c1`: the activity change, negative = inhibition is -1.13% (inactive) and the Gaussia minus Italica difference was -1.51%. Moreover, the activity change, negative = inhibition under setting [1] was 0.375%.

In the case of `CC(C)OC(=O)N(C)C[C@@H]1OCc2ccccc2-c2c(n(C)c3ccccc23)C(=O)N([C@H](C)CO)C[C@H]1C`, the activity change, negative = inhibition is -4.14% (inactive) and the Gaussia minus Italica difference is -3.24%. In addition, the activity change, negative = inhibition under setting [1] is -0.897%.

With `O=C(NC[C@@H]1[C@@H](c2ccccc2)[C@H](CO)N1C(=O)Cc1cccnc1)C1CC1`, the activity change, negative = inhibition is 3.18% (inactive) and the Gaussia minus Italica difference was -1.42%. The activity change, negative = inhibition under setting [1] was 4.6%.

As for `COc1ccc2c3c([nH]c2c1)[C@@H](CO)N(C(=O)NC(C)C)CC31CN(C(=O)C2CCCC2)C1`, the activity change, negative = inhibition was 6.7% (inactive) and the Gaussia minus Italica difference came out at 6.4%. For the same compound, the activity change, negative = inhibition under setting [1] is 0.3%.

With `CC(C)NC(=O)N1C[C@@H]2[C@H](c3ccccc31)[C@H](CO)N2C(=O)C1CCCC1`, the activity change, negative = inhibition is -2.38% (inactive) and the Gaussia minus Italica difference stood at -0.893%. In addition, under setting [1], the activity change, negative = inhibition amounted to -1.49%.

Consider `CCCNC(=O)N1C[C@@H]2[C@H](c3ccccc31)[C@@H](CO)N2C(=O)NC(C)C`, for which the activity change, negative = inhibition is -3.62% (inactive) and the Gaussia minus Italica difference was -3.78%. Further, under setting [1], the activity change, negative = inhibition was 0.166%.

`CCCNC(=O)N1C[C@@H](O)COC[C@@H]2O[C@H](CC(=O)N3CCN(C)CC3)CC[C@H]21`: the activity change, negative = inhibition is 1.94% (inactive) and the Gaussia minus Italica difference stood at 1.17%. Moreover, the activity change, negative = inhibition under setting [1] stood at 0.769%.

With `CN1CCN(C(=O)C[C@@H]2CC[C@@H]3[C@H](COC[C@H](O)CN3CC3CCOCC3)O2)CC1`, the activity change, negative = inhibition was 7.66% (inactive) and the Gaussia minus Italica difference is -3.98%. Besides, the activity change, negative = inhibition under setting [1] amounted to 11.6%.

With `CN1[C@@H]2c3ccc(-c4ccc(F)cc4)c(=O)n3C[C@H]1[C@H](CO)[C@H]2C(=O)NC1CCC1`, the activity change, negative = inhibition is 6.4% (inactive) and the Gaussia minus Italica difference was found to be 8.27%. Under setting [1], the activity change, negative = inhibition was -1.88%.

In the case of `CCNC(=O)[C@H]1[C@H](CO)[C@H]2Cn3c(ccc(-c4ccc(OC)cc4)c3=O)[C@H]2N1Cc1ccccc1`, the activity change, negative = inhibition is -4.11% (inactive) and the Gaussia minus Italica difference is 0.354%. Under setting [1], the activity change, negative = inhibition turned out to be -4.47%.

For `CC(C)NC(=O)N1[C@H](CO)[C@H](c2ccccc2)C12CN(C(=O)Cc1cccnc1)C2`, the activity change, negative = inhibition was 1.09% (inactive) and the Gaussia minus Italica difference is -4.76%. In addition, the activity change, negative = inhibition under setting [1] worked out at 5.85%.

As for `CC(C)NC(=O)Nc1ccc2c(c1)C(=O)N(C)[C@H]1CC[C@H](CC(=O)NCc3ccc(F)cc3)O[C@H]1CO2`, the activity change, negative = inhibition is -1.78% (inactive) and the Gaussia minus Italica difference was -0.872%. In addition, the activity change, negative = inhibition under setting [1] is -0.912%.

`CN(C)C(=O)c1cccc(-c2ccc(C3[C@@H]4CN(S(=O)(=O)c5ccc(F)cc5)C[C@H]3N4)cc2)c1` (some centres not stated): the activity change, negative = inhibition is -0.156% (inactive) and the Gaussia minus Italica difference is 4.34%. The activity change, negative = inhibition under setting [1] was determined as -4.49%.

As to `Cc1ccc(S(=O)(=O)N(C)C[C@H]2OCc3ccccc3-c3ccccc3C(=O)N([C@@H](C)CO)C[C@@H]2C)cc1`, the activity change, negative = inhibition is 10.1% (inactive) and the Gaussia minus Italica difference was 7.63%. The activity change, negative = inhibition under setting [1] was 2.48%.

With `CCCC#Cc1ccc([C@@H]2[C@@H](C#N)N(C(=O)C3CCC3)[C@H]2CO)cc1`, the activity change, negative = inhibition is 0.61% (inactive) and the Gaussia minus Italica difference worked out at -1.01%. Besides, the activity change, negative = inhibition under setting [1] was 1.62%.

Turning to `N#C[C@H]1[C@@H](c2ccc(-c3ccccc3F)cc2)[C@H](CO)N1C(=O)c1ccccn1`, the activity change, negative = inhibition was 2.62% (inactive) and the Gaussia minus Italica difference is 0.933%. The activity change, negative = inhibition under setting [1] is 1.69%.

On to `O=C1N[C@H](c2ccccc2)COCc2cn(nn2)CC[C@@H]1Cc1ccc(Cl)cc1`, for which the activity change, negative = inhibition is -6.57% (inactive) and the Gaussia minus Italica difference is 7.94%. Moreover, the activity change, negative = inhibition under setting [1] was found to be -14.5%.

Regarding `CO[C@H]1CN(C)C(=O)c2ccc(NC(=O)Nc3ccccc3)cc2OC[C@@H](C)N(C(=O)CC2CC2)C[C@@H]1C`, the activity change, negative = inhibition was -6.56% (inactive) and the Gaussia minus Italica difference amounted to -11.9%. For the same compound, the activity change, negative = inhibition under setting [1] was 5.38%.

On to `CCCNC(=O)N1C[C@@H](O)COC[C@H]2O[C@H](CC(=O)N3CCC(Cc4ccccc4)CC3)CC[C@@H]21`, for which the activity change, negative = inhibition is -2.96% (inactive) and the Gaussia minus Italica difference is -0.719%. In addition, under setting [1], the activity change, negative = inhibition was -2.25%.

For `CC=Cc1ccc2n(c1=O)C[C@@H]1[C@@H](CO)[C@H](C(=O)N(C)C)N(CC3CCOCC3)[C@H]21` (mixture of isomers), the activity change, negative = inhibition was 3.1% (inactive) and the Gaussia minus Italica difference stood at -3.17%. Moreover, under setting [1], the activity change, negative = inhibition is 6.26%.

For `N#C[C@@H]1[C@@H](c2ccc(C#Cc3cccc(F)c3)cc2)[C@H](CO)N1C(=O)C1CCOCC1`, the activity change, negative = inhibition is 1.6% (inactive) and the Gaussia minus Italica difference is -0.348%. Besides, the activity change, negative = inhibition under setting [1] was found to be 1.95%.

Take `C[C@@H]1CCCCO[C@H](CN(C)Cc2ccc(C(=O)Nc3ccccc3N)cc2)[C@H](C)CN([C@H](C)CO)C(=O)c2cc(N(C)C)ccc2O1`: the activity change, negative = inhibition was 1.16% (inactive) and the Gaussia minus Italica difference is 0.898%. Moreover, under setting [1], the activity change, negative = inhibition was 0.261%.

For `COc1ccc2c3c(n(C)c2c1)[C@H](CO)N(Cc1ccccc1F)CC31CN(C(=O)C2CCC2)C1`, the activity change, negative = inhibition was 6.19% (inactive) and the Gaussia minus Italica difference is 2.45%. In addition, the activity change, negative = inhibition under setting [1] was 3.73%.

With `C[C@@H]1CN([C@@H](C)CO)C(=O)Cc2cc(NC(=O)Nc3cccc4ccccc34)ccc2O[C@H]1CN(C)S(=O)(=O)c1ccc(Cl)cc1`, the activity change, negative = inhibition was -2.17% (inactive) and the Gaussia minus Italica difference is -5.4%. Moreover, the activity change, negative = inhibition under setting [1] came to 3.22%.

`CO[C@@H](CN(C)C(=O)Nc1ccc(F)cc1)[C@H](C)CN(Cc1ccccc1Cl)[C@@H](C)CO`: the activity change, negative = inhibition was 1.39% (inactive) and the Gaussia minus Italica difference is 2.69%. For the same compound, the activity change, negative = inhibition under setting [1] worked out at -1.3%.

On to `O=C(CC(F)(F)F)N1C[C@H]2[C@@H](c3ccccc31)[C@H](CO)N2C(=O)Cc1cccnc1`, for which the activity change, negative = inhibition is 2.67% (inactive) and the Gaussia minus Italica difference stood at 2.22%. In addition, the activity change, negative = inhibition under setting [1] is 0.448%.

Regarding `CCCNC(=O)N1C[C@@H](O)COC[C@H]2O[C@H](CC(=O)NCCCN3CCOCC3)CC[C@@H]21`, the activity change, negative = inhibition was 5.88% (inactive) and the Gaussia minus Italica difference worked out at -0.509%. In addition, the activity change, negative = inhibition under setting [1] came to 6.39%.

The values are drawn from PubChem BioAssay AID1224904 (Broad Institute, 2016).
